The campaign covered roughly 69,000 compounds. About 8,600 (12%) showed an effect of 50% or more. The sample as a whole holds a higher share of strong results than the screen did.

In this assay the test system is Plasmodium berghei. In words: Screen against P. berghei liver stage (PbLuc), transformed with Luciferase, at 10uM. Type of assay: functional, HepG2. The conditions noted are these: tested at 10 uM.
On to `O=C(O)c1ccn(-c2ccccc2NS(=O)(=O)c2cccc(F)c2)n1`, for which the INHIBITION is given as 30.3%. The figure for `O=S(=O)(c1cccs1)N1CCCn2nnc(CN3CCCCC3)c2C1` is 23.2%; for `Cc1cc(CN(Cc2cccnc2)CC2CCCO2)on1` (centres undefined) it is 48.2%. As for `Oc1cccc(CN2C[C@@H]3CC[C@H]2CN(Cc2ccc(F)cc2)C3)c1`, the figure is 39.5%; as for `CNC(=O)N1CCC2(CC1)CC[C@@]1(C(=O)NC)CN(S(C)(=O)=O)C[C@@H]21`, 12.5%. The figure for `CN(C)CCN1CCC2(CC1)CN(Cc1cccnc1)C(=O)CO2` is 41.2%; for `CN(CCC#N)C(=O)Cn1nnnc1C(C)(C)C` it is 61.9%. As to `Cc1cc(=O)[nH]c(-n2nc(C)c(CCC(=O)NCC(C)C)c2C)n1`, the INHIBITION turned out to be 11.3%. Take `CN1CCc2[nH]nc(C(=O)N3CCC4(CN(C)C(=O)O4)C3)c2C1` (centres undefined): the INHIBITION came out at 48.9%.

Regarding `OC1(CNCCSc2ccccn2)CNCCOC1` (centres undefined), the INHIBITION was 67.2%.

As to `c1cncc(-c2noc(C3CN(Cc4cccs4)C3)n2)c1`, the INHIBITION came to 22.2%. `Cc1cccc(C2(O)CCN(Cc3ccccc3N3CCCC3)CC2)c1`: the INHIBITION is given as 61%. Regarding `COCc1noc(CNc2nc(C3CCCC3)nc3c2CCNCC3)n1`, the INHIBITION was -52.2%. Take `Cc1nc(-c2ccc(C(=O)O)cc2)cc(C2CCN(C(C)C)CC2)n1`: the INHIBITION was determined as 26.3%.

As to `O=C(c1ccccc1)N1C[C@H]2CCC[C@@]2(COCc2ccncc2)C1`, the INHIBITION is given as -4.88%. As for `Cn1cc(C(=O)N2CCOc3cc(F)ccc32)ccc1=O`, the figure is 16.1%; as for `CN1C[C@H]2CC[C@@H](C1)N(Cc1ccccc1OCCN1CCOCC1)C2`, -154%; as for `Cc1cnc2n1CCN(C)C21CCN(C(=O)CC(C)C)CC1`, 0.547%. On to `O=C(NCc1nnc2n1CCC2)c1cn(-c2cccc(Br)c2)nn1`, for which the INHIBITION is 35.7%. Consider `CN(Cc1ccco1)[C@@H]1CN(Cc2cccnc2)C[C@@H]2CCCO[C@@H]21`, for which the INHIBITION was 30.4%. The figure for `Cc1cc(C(=O)N2CCC(CCn3cccn3)CC2)c(C)o1` is 39.5%. As for `Nc1ncc(-c2csc(NC(=O)C[C@H]3COCCN3)n2)cn1`, the figure is -7.79%; as for `CCc1nccn1-c1nccnc1C1CCN(C(=O)COC)CC1`, 67.7%; as for `Cc1cc(C(=O)NCCC(C)C)ccc1NS(C)(=O)=O`, 65.6%. With `CC(=O)Nc1nc(CN2CCn3c(nnc3C(C)C)C2)cs1`, the INHIBITION is -24.3%. For `Cc1cc(C(=O)N2CC[C@@H](O)[C@@H]2Cc2ccccc2)no1`, the INHIBITION is recorded as 2.58%.

Regarding `Cc1cc(-c2cnn(CCNC(=O)c3cnn(C)c3)c2C2CC2)on1`, the INHIBITION was 10%. For the compound `O=C(NCC(F)(F)F)C1CSCN1S(=O)(=O)c1ccc(F)cc1Cl` (centres undefined), the INHIBITION is reported as -19.6%.

As for `c1ccc(CCCN2CC[C@H](c3nnc(-c4cccnc4)o3)C2)cc1`, the INHIBITION is recorded as 13.5%. The figure for `COc1cc(NCC(c2ccccn2)N2CCOCC2)ncn1` (centres undefined) is 6.26%; for `Cc1cnn(CCNCC(O)COc2ccc(F)cc2)c1` (centres undefined) it is 54.4%; for `COc1ccc(Cl)cc1-n1cnc(CCNC(C)=O)c1` it is 71.5%. Take `COCCN1C[C@@H]2CC[C@H]1CN(Cc1cc(=O)c3cc(C)ccc3[nH]1)C2`: the INHIBITION is -23.5%. Turning to `Cn1cc(C2CCCN2Cc2csc(C3CCCC3)n2)cn1` (centres undefined), the INHIBITION amounted to 42%. On to `Cc1oncc1C(=O)N[C@@H]1CN(c2ncccn2)C[C@@H]2CCCO[C@@H]21`, for which the INHIBITION was -34.7%. In the case of `O=C(c1ccoc1)N(Cc1ccccn1)C1CC1`, the INHIBITION was -0.87%. As to `O=c1oc(-c2ccc(F)cc2)nn1CN1CCN(C2CCCC2)CC1`, the INHIBITION was determined as 29.4%. The figure for `CC(=O)NC1CCCN(C(=O)Nc2cnc3c(cnn3C(C)C)c2)C1` (centres undefined) is 4.31%; for `N#Cc1cccnc1N1CCN(C(=O)c2cccs2)CC1` it is 9.16%. With `O=C(NCCCNc1ccc(C(F)(F)F)cn1)c1ccccc1`, the INHIBITION was 10.65%. As for `COc1ccc2c(c1)C(C(=O)N(C)CCCc1cnn(C)c1)CC(=O)N2` (centres undefined), the INHIBITION was 55.4%. As for `Cc1ccc(C(=O)N(C)CC(=O)NCC(F)(F)F)cn1`, the figure is 42%; as for `COc1cccc2ccc(CN3CCN(c4ccncc4)CC3)nc12`, 25.3%; as for `CO[C@@H]1CCN(Cc2ccc(C)o2)[C@H]1Cc1ccccc1`, 3.88%. Turning to `COc1ccc(CN2C[C@@H]3CN(Cc4cccnc4)CCO[C@@H]3C2)cc1`, the INHIBITION was determined as 64.5%. `Cc1cc(CN2CCc3c(CNc4ncccn4)cncc3C2)oc1C`: the INHIBITION stood at 67.2%. On to `CN(C)C(=O)CC1CC2(CCN(Cc3ccco3)CC2)c2ccccc21` (centres undefined), for which the INHIBITION is 75%. As for `COc1cc(OC)cc(C(=O)N2CCOCC2c2[nH]ncc2C)c1` (centres undefined), the figure is 46.25%; as for `CCCC(C)Sc1nnnn1C1CCOCC1` (centres undefined), 15%; as for `COCCNc1ccc(CC2CCCNC2)cn1` (centres undefined), 44.3%.

With `CC(C)NC(=O)N1CCN(c2ccc(Cl)nn2)C(=O)C1`, the INHIBITION is 37.5%. The figure for `CCC1CN(CC(=O)NCc2ccco2)CCO1` (centres undefined) is 36.6%; for `CC(C)c1nn(C)c(N(C)C)c1CNC1CCc2cc(F)ccc21` (centres undefined) it is -25.3%. With `O=C1COC2(COCCN(Cc3cccnc3)C2)CN1c1ccoc1` (centres undefined), the INHIBITION was 12.2%.

(Values after ChEMBL document CHEMBL4513216, “Probing the Open Global Health Chemical Diversity Library for Multistage-Active Starting Points for Next-Generation Antimalarials” (ACS Infect Dis, 2020).)
